According to PubChem BioAssay:
For part of these data: Results with a measured potency or affinity are listed apart. Active and inactive are the calls of the source.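 How the source made its calls, unless noted: active means earlier screen potentiator hit that boosts the TRPC4 ion channel at some dose, with a dose response; inactive means no potentiation, no dose response, or not a prior hit.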

Assays:
[1] = tested on: TRPC4 beta (transient receptor potential cation channel C4), mouse; assay: TRPC4 cation channel opening, retest – cell-based, Fluo4 calcium, HEK293 TRPC4beta/mu-opioid, duplicates, 10 µM, confirmation (AID 2426;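 active means fluorescence ratio normalized to control raised more than 50% in primary screen plus both repeat runs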); details: Fluo4 calcium fluorescence, at 10 µM; active compounds read high
[2] = tested on: transient receptor potential cation channel C4 beta (TRPC4), mouse; assay: TRPC4 cation channel opening, second retest – cell-based, second round, Fluo4, HEK293 TRPC4beta/mu-opioid, 1 µM, confirmation (AID 2461;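 active means primary screen active and over 50% activation in each of two duplicate runs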); details: Fluo4 calcium fluorescence, at 1 µM; active compounds read high
[3] = tested on: TRPC4 (transient receptor potential cation channel C4 beta), mouse; assay: potentiation of DAMGO EC20 TRPC4 response – cell-based, second round, Fluo-4, HEK293 TRPC4beta/mu-opioid, 1 µM, confirmation (AID 2554;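 active means primary screen hit whose fluorescence ratio, in both repeats, exceeds the weak agonist control mean by 3 SD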); details: DAMGO EC20, Fluo-4 calcium flux, at 1 µM; active compounds read high
[4] = tested on: TRPC4 beta (transient receptor potential cation channel C4), mouse; assay: potentiation of DAMGO EC20 TRPC4 response – cell-based, Fluo-4, HEK293 TRPC4beta/mu-opioid, confirmation (AID 2555;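 active means primary screen hit whose calcium fluorescence ratio, in both repeats, exceeds the weak agonist control mean by 3 SD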); details: DAMGO EC20, Fluo-4 calcium flux, at 10 µM; active compounds read high
[5] = biological target: Short transient receptor potential channel 4 (Mus musculus) (UniProt Q9QUQ5); assay: blockers of DAMGO-evoked TRPC4 calcium flux – cell-based, Fluo4, HEK293 TRPC4beta/mu-opioid, confirmation (AID 2636;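 active means calcium signal cut by more than 3 SD below the full-agonist control yet still positive, in both repeats and the earlier primary screen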); details: at 10 µM; active compounds read high
Sequence of Short transient receptor potential channel 4 (Mus musculus) (Q9QUQ5 whole entry, looked up): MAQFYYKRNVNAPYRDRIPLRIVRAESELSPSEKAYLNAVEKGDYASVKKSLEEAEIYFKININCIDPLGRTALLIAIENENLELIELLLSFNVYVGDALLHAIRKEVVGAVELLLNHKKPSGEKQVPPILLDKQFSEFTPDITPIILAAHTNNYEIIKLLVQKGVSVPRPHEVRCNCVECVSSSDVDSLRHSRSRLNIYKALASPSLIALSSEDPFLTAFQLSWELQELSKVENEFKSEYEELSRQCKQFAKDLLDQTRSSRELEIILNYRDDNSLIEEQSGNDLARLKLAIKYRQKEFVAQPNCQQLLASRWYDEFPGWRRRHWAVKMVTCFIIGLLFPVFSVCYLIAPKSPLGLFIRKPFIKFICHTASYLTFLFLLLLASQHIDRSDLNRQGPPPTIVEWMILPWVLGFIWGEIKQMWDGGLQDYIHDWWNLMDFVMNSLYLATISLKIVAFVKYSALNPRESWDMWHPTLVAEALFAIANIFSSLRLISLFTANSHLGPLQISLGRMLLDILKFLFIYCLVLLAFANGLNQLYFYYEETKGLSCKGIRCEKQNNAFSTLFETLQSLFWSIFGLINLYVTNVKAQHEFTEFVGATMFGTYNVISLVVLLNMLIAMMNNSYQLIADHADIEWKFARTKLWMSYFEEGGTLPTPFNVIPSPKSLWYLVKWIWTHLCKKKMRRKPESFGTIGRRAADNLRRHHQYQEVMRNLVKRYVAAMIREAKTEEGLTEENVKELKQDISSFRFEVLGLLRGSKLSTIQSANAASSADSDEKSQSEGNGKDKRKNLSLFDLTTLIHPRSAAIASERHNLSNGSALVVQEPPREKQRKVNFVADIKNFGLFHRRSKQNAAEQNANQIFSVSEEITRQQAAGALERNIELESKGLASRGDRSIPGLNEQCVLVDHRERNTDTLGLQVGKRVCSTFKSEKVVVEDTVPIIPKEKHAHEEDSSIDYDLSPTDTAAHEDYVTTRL

[6] = biological target: Short transient receptor potential channel 4 (Mus musculus) (UniProt Q9QUQ5); assay: blockers of DAMGO-evoked TRPC4 calcium flux – cell-based, second round, Fluo4, HEK293 TRPC4beta/mu-opioid, 1 µM, confirmation (AID 2637;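 active means calcium signal ratio cut to more than 3 SD under the fully stimulated control mean yet still positive, in both repeats and the primary screen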;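 on inhibition: percent of integrated ratio relative to wells lacking test compound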); details: at 1 µM; active compounds read high
[7] = biological target: Short transient receptor potential channel 4 (Mus musculus) (UniProt Q9QUQ5); assay: calcium entry via TRPC4 opening agents – cell-based, HEK293 TRPC4/mu-opioid, Fluo-4 calcium, dose response (AID 434937;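 active means primary screen activator hit with a dose response curve and TRPC4 channel activation at any tested dose; inactive means no activation, no dose response, or not a primary hit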)
[8] = biological target: Short transient receptor potential channel 4 (Mus musculus) (UniProt Q9QUQ5); assay: potentiation of DAMGO-evoked TRPC4 calcium signal – cell-based, HEK293 TRPC4/mu-opioid, Fluo-4 calcium, EC20 DAMGO, dose response (AID 434941);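 further: calcium entry triggered by an EC20 dose of DAMGO at the co-expressed mu-opioid receptor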
[9] = biological target: Short transient receptor potential channel 6 (Mus musculus) (UniProt Q61143); assay: TRPC6 blockade by TRPC4 inhibitor hits – cell-based, HEK293, membrane potential dye, duplicate, selectivity assay for TRPC4 inhibitor project, confirmation (AID 434948;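 active means active in primary screen and both duplicates, each dropping signal beyond three positive-control SD with fluorescence still positive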); details: HEK293 TRPC6, membrane potential dye fluorescence, at 10 µM, stimulated with maximal-effect acetylcholine; active compounds read high
Sequence of Short transient receptor potential channel 6 (Mus musculus) (Q61143 whole entry, looked up): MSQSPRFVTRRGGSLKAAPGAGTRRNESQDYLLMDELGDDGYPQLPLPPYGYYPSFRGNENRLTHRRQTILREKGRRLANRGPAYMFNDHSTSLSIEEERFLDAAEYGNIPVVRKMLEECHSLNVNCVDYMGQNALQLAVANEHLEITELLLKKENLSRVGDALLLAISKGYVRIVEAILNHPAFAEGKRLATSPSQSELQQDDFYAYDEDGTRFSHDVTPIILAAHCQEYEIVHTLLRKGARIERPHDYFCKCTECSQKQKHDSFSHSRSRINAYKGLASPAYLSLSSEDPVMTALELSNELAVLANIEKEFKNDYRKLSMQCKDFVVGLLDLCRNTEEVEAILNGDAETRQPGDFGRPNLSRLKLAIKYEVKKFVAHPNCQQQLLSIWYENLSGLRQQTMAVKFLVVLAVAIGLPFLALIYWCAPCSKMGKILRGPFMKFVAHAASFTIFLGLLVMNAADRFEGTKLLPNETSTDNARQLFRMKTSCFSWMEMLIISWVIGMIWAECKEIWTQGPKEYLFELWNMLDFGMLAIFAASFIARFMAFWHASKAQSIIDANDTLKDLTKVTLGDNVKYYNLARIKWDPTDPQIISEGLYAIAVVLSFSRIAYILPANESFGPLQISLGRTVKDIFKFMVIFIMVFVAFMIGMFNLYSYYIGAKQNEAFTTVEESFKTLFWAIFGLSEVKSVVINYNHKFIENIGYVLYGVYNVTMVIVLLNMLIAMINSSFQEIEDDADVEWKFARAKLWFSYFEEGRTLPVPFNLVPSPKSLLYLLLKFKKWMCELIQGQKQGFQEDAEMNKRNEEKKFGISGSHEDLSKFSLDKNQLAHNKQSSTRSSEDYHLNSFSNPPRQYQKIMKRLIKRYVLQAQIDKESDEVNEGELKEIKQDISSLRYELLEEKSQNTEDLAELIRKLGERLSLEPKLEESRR

[10] = biological target: Short transient receptor potential channel 6 (Mus musculus) (UniProt Q61143); assay: TRPC6 opening by TRPC4 activator hits – cell-based, HEK293, membrane potential dye, duplicate, selectivity assay for TRPC4 activator project, confirmation (AID 434950;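 active means membrane potential signal rise above negative control mean plus 3 SD in both duplicates, also active in the earlier TRPC4 screen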); details: HEK293 TRPC6, membrane potential fluorescence, at 10 µM; activation: active compounds read high; outcome: activation
[11] = biological target: Short transient receptor potential channel 6 (Mus musculus) (UniProt Q61143); assay: positive modulators of mouse TRPC6 channel – HEK293 cells, membrane potential dye, duplicate, selectivity assay for TRPC4 potentiator project, confirmation (AID 434952;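 active means compound raising the membrane signal above positive-control mean plus 3 SD in both repeats, and a primary screen hit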); details: HEK293 TRPC6, membrane potential dye fluorescence, at 10 µM, maximal acetylcholine added after compound; active compounds read high
[12] = biological target: Short transient receptor potential channel 4 (Mus musculus) (UniProt Q9QUQ5); assay: calcium flux activators in TRPC4/5HT1a cells, counter-screen for TRPC4 activator project, cell-based, second counter screen, HEK293 TRPC4/5HT1a, Fluo-4 (AID 434977;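 active means calcium signal rise above buffer-control mean plus 5 SD in both duplicates, and also a hit in the primary screen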); details: Fluo-4 calcium flux, at 10 µM; active compounds read high
[13] = serotonin-gated TRPC4 signal block – cell-based, second counter screen, HEK293 TRPC4/5HT1a, Fluo-4, counter-screen for TRPC4 inhibitor project, confirmation (AID 434978;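 active means primary screen active whose calcium signal fell more than 3 SD beyond the full-serotonin control mean in both duplicate plates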;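 on outcome: serotonin given first at submaximal then at maximal dose after compound preincubation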); details: Fluo-4 calcium flux, at 10 µM, serotonin added to trigger calcium flux; active compounds read high
[14] = tested on: TRPC4 (mouse), co-expressed with 5HT1a in HEK293; assay: enhancement of serotonin-evoked TRPC4 response – cell-based, second counter screen, HEK293 TRPC4/5HT1a, Fluo-4, counter-screen for TRPC4 potentiator project, confirmation (AID 434979;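 active means signal rise over 3 SD above mean of control wells given weak agonist, in both repeats and first screen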); details: Fluo-4 calcium flux, at 10 µM, serotonin added at its EC20 dose; active compounds read high
[15] = nonspecific calcium rise without TRPC4 – cell-based, HEK293 mu-opioid receptor line, counter-screen for TRPC4 activator project, confirmation (AID 449723;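 active means hit in primary screen, with calcium signal over 5 SD above buffer well mean in both duplicates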;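 further: counter screen cells carry the mu-opioid receptor alone and lack TRPC4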); details: HEK293 mu-opioid cells, Fluo-4 calcium fluorescence, at 10 µM; active compounds read high
[16] = nonspecific potentiation of DAMGO calcium response – cell-based, HEK293 mu-opioid receptor line, counter-screen for TRPC4 allosteric potentiator project, confirmation (AID 449724;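 active means calcium signal rise more than 3 SD above the low-dose agonist control mean, in both duplicate plates and the primary screen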); details: HEK293 mu-opioid receptor cells, Fluo-4 calcium flux, at 10 µM, compound added before EC20 DAMGO stimulus; active compounds read high

Measured: inhibition

C#Cc1ccc(CN2CCCC(C(=O)Nc3ccccc3Oc3cccnc3)C2)cc1 (stereo not given)
inactive: [1] | [2] | [3] | [4] | [7] | [8] | [9] | [10] | [11] | [12] | [14] | [15] | [16]
active: [5] 92% | [6] 39% | [13] 21.7%

CN1CCN(c2ccc(NC(=O)c3ccc(-c4ccc(Cl)cc4)o3)cc2)CC1
inactive: [1] | [2] | [3] | [4] | [7] | [8] | [9] | [10] | [11] | [12] | [13] | [14] | [15] | [16]
active: [5] 85% | [6] 58%

CCCCC(CC)c1nnc(NC(=O)c2cccs2)s1 (stereo not given)
active: [5] 90% | [13] 40.9%
inactive: [1] | [2] | [3] | [4] | [6] | [7] | [8] | [9] | [10] | [11] | [12] | [14] | [15] | [16]

O=C(CCN1CCc2ccccc2C(O)(c2ccccc2)C1)c1ccc2c(c1)OCCO2 (stereo not given)
active: [13] 39.2%
inactive: [1] | [2] | [3] | [4] | [5] | [6] | [7] | [8] | [9] | [10] | [11] | [12] | [14] | [15] | [16]

N#Cc1cccc2c1-c1ccccc1/C2=N/NC(N)=O
inactive: [1] | [2] | [3] | [4] | [7] | [8] | [9] | [10] | [11] | [12] | [14] | [15] | [16]
active: [5] 86% | [6] 81% | [13] 19.9%

CCOC(=O)C(C)Sc1nc2c(c(=O)[nH]c(=O)n2C)n1Cc1ccc(Cl)cc1 (stereo not given)
active: [5] 93% | [6] 68% | [13] 19.9%
inactive: [1] | [2] | [3] | [4] | [7] | [8] | [9] | [10] | [11] | [12] | [14] | [15] | [16]

COc1cc(CNC2CCCC2)c(Br)cc1OC1CCCC1
active: [5] 95% | [9] 53%
inactive: [1] | [2] | [3] | [4] | [6] | [7] | [8] | [10] | [11] | [12] | [13] | [14] | [15] | [16]

COc1ccc(C(CNc2ccc(C(F)(F)F)cn2)N(C)C)cc1OC (stereo not given)
active: [6] 69%
inactive: [1] | [2] | [3] | [4] | [5] | [7] | [8] | [9] | [10] | [11] | [12] | [13] | [14] | [15] | [16]

COc1ccc(CNC(=O)CN(C)Cc2ccccc2F)cc1OC
active: [5] 86% | [13] 34.9%
inactive: [1] | [2] | [3] | [4] | [6] | [7] | [8] | [9] | [10] | [11] | [12] | [14] | [15] | [16]

COc1ccc(Cl)cc1N/C(N)=N/c1nc(C)cc(C)n1
inactive: [1] | [2] | [3] | [4] | [7] | [8] | [10] | [11] | [12] | [14] | [15] | [16]
active: [5] 94% | [6] 53% | [9] 58% | [13] 15.3%

O=C(CCCSc1nc2ccccc2[nH]1)NCc1ccccc1Cl
active: [5] 88% | [6] 46% | [13] 27.7%
inactive: [1] | [2] | [3] | [4] | [7] | [8] | [9] | [10] | [11] | [12] | [14] | [15] | [16]

CC(C)n1c(NCc2c[nH]c3ccccc23)nc2ccccc21
active: [5] 50% | [9] 33.5% | [13] 26.4%
inactive: [1] | [2] | [3] | [4] | [6] | [7] | [8] | [10] | [11] | [12] | [14] | [15] | [16]

NC(=O)c1nsc(C(=O)N(Cc2ccco2)C(C(=O)NCc2ccc(F)cc2)c2ccc(O)cc2)c1N (stereo not given)
active: [5] 84% | [6] 55% | [13] 25.1%
inactive: [1] | [2] | [3] | [4] | [7] | [8] | [9] | [10] | [11] | [12] | [14] | [15] | [16]

O=C(Nc1ccc(Oc2ccccc2)nc1)C1CCN(Cc2ccccc2)CC1
active: [5] 74% | [13] 32.6%
inactive: [1] | [2] | [3] | [4] | [6] | [7] | [8] | [9] | [10] | [11] | [12] | [14] | [15] | [16]

Oc1ccc(-c2csc(-c3ccccc3)n2)cc1O
inactive: [1] | [2] | [3] | [4] | [6] | [7] | [8] | [9] | [10] | [11] | [12] | [13] | [14] | [15] | [16]
active: [5] 80%
